In PubChem BioAssay AID2283174 (EPA ToxCast):
Activity calls are given as the source filed them. The calls were made as follows: active = hit-call score of the fitted dose curve at least 0.9, where 1 is the maximum; inactive = score below 0.9.

Target: human Mitogen-Activated Protein Kinase 11 (MAPK 11), MAPK11 (gene 5600) (UniProt Q15759)
Test: NVS_ENZ_hMAPK11: NovaScreen (NVS) Enzymatic Assay for human Mitogen-Activated Protein Kinase 11 (MAPK 11)
Protocol: NVS_ENZ_hMAPK11 is a biochemical, single-readout assay that uses extracted gene-proteins in a cell-free assay. Measurements were taken 0 hour after chemical dosing in a 384-well plate.NVS_ENZ_hMAPK11 is one of one assay component(s) measured or calculated from the NVS_ENZ_hMAPK11 assay. It is designed to make measurements of enzyme activity, a form of enzyme reporter, as detected with fluorescence intensity signals by Fluorescence and electrophoretic mobility shift technology.Data from the assay component NVS_ENZ_hMAPK11 was analyzed into 1 assay endpoint. This assay endpoint, NVS_ENZ_hMAPK11, was analyzed in the positive analysis fitting direction relative to DMSO as the negative control and baseline of activity. Using a type of enzyme reporter, loss-of-signal activity can be used to understand changes in the enzymatic activity as they relate to the gene MAPK11. Furthermore, this assay endpoint can be referred to as a primary readout, because this assay has produced multiple assay endpoints where this one serves a enzymatic activity function. To generalize the intended target to other relatable targets, this assay endpoint is annotated to the kinase intended target family, where the subfamily is serine/threonine kinase.
Binding assays used specific radioligands (tritiated, iodinated) with non-radioactive competitive displacement ligands in agonist or antagonist protocols (as indicated) and various reference compounds and inhibitors to titrate specific binding to receptors and transporters. Most enzyme assays (CYPs, kinases, phosphatases, proteases, HDACs) used recombinant protein and specific substrates (fluorescence mostly, some colorimetric and radioactive) and inhibitors, followed by a biochemical separation of substrate and product. All assays for the biochemical HTS were initially run in duplicate at a single concentration (10 uM for CYP450 assays and 25 uM for all others). Assay-chemical combinations meeting a pre-defined threshold (e.g., 30% inhibition and other criteria defined below) were then run in singleton concentration-response format with maximum concentration of 20 uM for CYPs and 50 uM for all others. Each assay was run with positive and negative controls, and concurrent controls on every plate. The follow-up (secondary) screen tested active chemical-pairs in concentration series, as well as a few additional assays not tested in the primary screen, some selected negative inactives, and several cases re-run in the concentration series for confirmatory purposes.

Chain of human Mitogen-Activated Protein Kinase 11 (MAPK 11), MAPK11 (gene 5600) (Q15759 whole entry, looked up): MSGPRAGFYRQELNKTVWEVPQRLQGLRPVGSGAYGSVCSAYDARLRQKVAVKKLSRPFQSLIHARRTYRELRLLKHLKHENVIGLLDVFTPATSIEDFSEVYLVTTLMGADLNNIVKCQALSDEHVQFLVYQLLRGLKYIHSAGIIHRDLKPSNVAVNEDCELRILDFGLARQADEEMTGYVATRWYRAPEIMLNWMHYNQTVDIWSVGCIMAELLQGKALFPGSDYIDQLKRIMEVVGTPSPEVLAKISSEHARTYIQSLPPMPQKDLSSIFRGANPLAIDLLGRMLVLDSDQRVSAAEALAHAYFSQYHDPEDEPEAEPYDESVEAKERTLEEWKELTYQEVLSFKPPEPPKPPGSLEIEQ

Row | SMILES | outcome
1 | CC(C)(C)C(O)/C(=C\c1ccc(Cl)cc1Cl)n1cncn1 (centres undefined) | inactive
2 | C[Si](Cn1cncn1)(c1ccc(F)cc1)c1ccc(F)cc1 | inactive
3 | COc1nc(C)nc(NC(=O)NS(=O)(=O)c2ccccc2CCC(F)(F)F)n1 | inactive
4 | Fc1ccc(Oc2ccnc3cc(Cl)cc(Cl)c23)cc1 | inactive
